In the library only some 14% were active in any assay of this set; here they are far more common.
HCMV antiviral: blocks human cytomegalovirus replication. HFF cells, HCMV-luciferase reporter, 72 h; active compounds read low. activity change, negative = inhibition, % at 57.5 µM. 4.5% of 410,000 active. AID 1259415; in the data active means activity change below about -60%; inconclusive means no clear call, values can overlap the other calls; inactive means above about -39%
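Two compound doses tested in HFFs infected with HCMV-luciferase, MOI 1 PFU/cell, 72 h at 37C. Lysate luminescence read with OneGlo; data normalized against buffer-only and 10uM Salinomycin inhibitor controls.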
Lassa entry inh: Lassa virus entry inhibition; AID 540256; 1.2% of 300,000 active; Potency, µM (doses to about 37.9 µM), for inactives: at the top dose activity change, negative = inhibition, most hits filed as inhibitors; Lassa virus pseudotype entry inhibition, cell reporter; calls by dose curve; tested in HEK293 cells; further: potency means the concentration at half of the fitted maximal effect; nearly all actives have a fitted effect of over 50% in size
Pf growth 96h: P. falciparum growth inhibition at 96 hours | P. falciparum luciferase reporter growth, 96 h | Potency, µM (doses to about 28.7 µM), without a hit: at the top dose activity change, negative = inhibition, usual class: inhibitors | 6.9% of 320,000 active; further: potency means the concentration at half of the fitted maximal effect
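P. falciparum expressing integrated firefly luciferase grown in erythrocytes (2% hematocrit, 0.05% parasitemia final) with compounds for 96 hours at 37 C, 5% CO2. Growth inhibition read as loss of luminescence after adding luciferase detection reagent.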
MARV entry inh: Marburg virus entry inhibition; 1.8% of 300,000 active; Potency, µM (highest dose often 37.8 µM), inactives show at the top dose activity change, negative = inhibition, hits mostly inhibitors; Marburg virus pseudotyped entry inhibition, cell reporter; calls by dose curve; tested in HEK293 cells; further: potency means the concentration at half of the fitted maximal effect
Pf growth 48h: P. falciparum growth inhibition at 48 hours (one generation); P. falciparum luciferase growth in erythrocytes, 48 h; Potency, µM (titrated, usually from 28.7 µM), for the others: top-dose activity change, negative = inhibition, actives largely listed as inhibitors; 5.9% of 310,000 active; further: potency means the concentration at half of the fitted maximal effect
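Growth was read as firefly luciferase luminescence after a 48 h, 37 C, 5% CO2 exposure of compounds to reporter-bearing P. falciparum cultures (0.1% parasitemia, 2% hematocrit final) in Albumax-supplemented RPMI 1640.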
HCV inh: HCV inhibition. Huh7.5.1 HCVcc-Cre infection, luciferase reporter, 44 h. Potency, µM (top dose mostly 41.8 µM), inactives show at the highest dose activity change, negative = inhibition, most hits filed as inhibitors. 3.4% of 340,000 active; further: potency means the concentration at half of the fitted maximal effect
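A cell-based infection assay in which seeded cells (1,000 per well) receive test compound after 4 h, are inoculated with HCVcc-Cre at approximately 0.5 moi, and are incubated 44 h before luminescence detection.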
* hit, by the source's call; ? = inconclusive; . = not tested or not shown; [ ] = another dose, or the depositor's remark. Unless noted, the call rests on the fitted dose curve; in most records, active means well fitted inhibition curve with a large enough effect; inconclusive means small, poorly fitted or top-dose-only effect, or another doubt; inactive means no such curve, though single readings can be large or run the other way. On the % scale 0 is the no-effect control and ±100 the full control effect.

SMILES | HCMV antiviral | Lassa entry inh | Pf growth 96h | MARV entry inh | Pf growth 48h | HCV inh
CCCCCn1ccc(=N)cc1 | -73* | -29% | 1.5µM* | -29% | 4.1µM* | 6.3µM*
Cc1ccc(CN(C)C(=O)c2cccc(S(=O)(=O)N3CCN(c4ccccc4)CC3)c2)cc1 | -39 | ? | . | ? | . | ?
COc1cccc(-n2c(CN3CCN(Cc4ccccc4)CC3)nc3ccc([N+](=O)[O-])cc3c2=O)c1 | 65 | -13% | -16% | ? | 12µM* | 0%
CN1C(=O)N(C)C(NC(=O)Nc2ccccc2)C1NC(=O)Nc1ccccc1 (stereo not drawn) | -28 | 1% | 2.3µM* | -10% | -4% | 0%
Cc1cccc(NC(=O)c2ccc(S(=O)(=O)N3CC(C)OC(C)C3)cc2)n1 (stereo not drawn) | -39 | -22%[46.1 µM] | -19% | -13% | -9% | ?
Fc1ccc(-c2noc3ncnc(Nc4ccc(F)cc4F)c23)cc1 | -21 | -29%[46.1 µM] | . | . | . | .
COc1ccc(C(=O)C2CCN(C(=O)c3ccc(OC)cc3)CC2)cc1 | ? | ? | ? | ? | ? | 7.9µM*
Cc1cccc(Nc2c3c(nc4ccccc24)CCC3)c1 | -34 | ? | ? | 11µM* | 12µM* | ?
Cc1c(CNC2CCCCC2)c(C(=O)O)c(C)n1Cc1c(F)cccc1Cl | 6 | 2%[46.1 µM] | . | 3%[46.1 µM] | . | .
CCOc1ccc(S(=O)(=O)NCC(c2ccc3c(c2)OCO3)N2CCN(C)CC2)cc1 (stereo not drawn) | -21 | ? | 1% | 7.9µM* | -29% | ?
CN1CCN(C2Cc3ccccc3Sc3ccc(Cl)cc32)CC1 (stereo not drawn) | -11 | 10µM* | 17µM* | 16µM* | 13µM* | ?
C=CCN1C[C@H](C)N(C(c2ccc(C(=O)N(CC)CC)cc2)c2cccc(OC)c2)CC1C (stereo partly drawn) | -65* | . | . | . | . | .
O=C(CCN1C(=O)/C(=C/c2ccc(F)cc2)SC1=S)NNC(=O)c1ccncc1 | -21 | . | 5% | . | -1% | -6%
CCOC(=O)C1CCCN(C(=O)c2ccc(OC)cc2OC)CC1 (stereo not drawn) | -32 | . | . | . | . | .
CCN1CCCC1CNC(=O)c1csc2c1CCCC2 (stereo not drawn) | 53 | -14% | ? | 23µM* | -17% | ?
COc1cc(CCN2C(=O)c3cccc4cccc(c34)C2=O)c(S(=O)(=O)N2CCC(C)CC2)cc1OC | ? | ? | ? | ? | 6.6µM* | -26%
CN(CC(=O)Nc1ccc(F)c(F)c1F)C(=O)C1CCN(C(=O)Nc2ccccc2)CC1 | -22 | 16% | -5% | 8% | ? | 17%
COc1cccc(CN(C)C(=O)c2cccc(S(=O)(=O)N3CCN(c4ccccc4)CC3)c2)c1 | -29 | . | . | . | . | .
CSCCC(NS(=O)(=O)c1ccc(Cl)cc1)C(=O)OCC(=O)c1c(C)[nH]c2ccccc12 (stereo not drawn) | 39 | ? | -22% | 12µM* | -1% | -14%
C[C@H]1CCCCO[C@@H](CN(C)CC2CC2)[C@@H](C)CN([C@@H](C)CO)C(=O)c2cc(NS(=O)(=O)c3ccccc3)ccc2O1 | -27 | . | . | . | . | .
COC(=O)C1=C(c2ccc(OCc3ccccc3)cc2)C[C@@H]2CC[C@H]1N2C(=O)NCc1ccccc1C(F)(F)F | -31 | . | . | . | . | .
COc1ccc2ccc3cccc[n+]3c2c1 | 12 | . | . | . | . | ?
COC(=O)[C@@]12CCCCN1[C@H](c1ccc(-c3ccccc3)cc1)[C@H]1C(=O)N(C)C(=O)[C@H]12 | -13 | . | 1% | . | -19% | -3%
COc1ccc(CCNCc2c(OC)ccc3ccccc23)cc1OC | -12 | . | -11% | . | -22%[0.00184 µM] | 11µM*
COc1ccc(CNC(=O)CN2CCC(C(=O)c3ccc(OC)cc3)CC2)cc1 | -78* | ? | . | -20% | ? | 13µM*
SMILES | HCMV antiviral | Lassa entry inh | Pf growth 96h | MARV entry inh | Pf growth 48h | HCV inh
O=C(CSc1nc2c([nH]c3ccccc32)c(=O)n1-c1ccc(Cl)cc1)NCc1ccccc1 | -9 | -6%[46.1 µM] | . | . | . | .
COCCCN(Cc1ccco1)C(=O)CSc1nc2ncccc2[nH]1 | -23 | . | 13µM* | . | 3% | 2%
CCOc1cc2c(cc1/C=C1/NC(=O)N(CC(=O)OC)C1=O)OCO2 | 23 | -5% | ? | -11%[46.1 µM] | -7% | 10µM*
O=C(OCc1cn([C@H]2CN(C(=O)c3cccs3)[C@@H](c3ccccc3)C[C@@H]2O)nn1)c1ccccc1 | -2 | . | . | . | . | .
CCOC(=O)C1CCCN(C(=O)c2cc(S(=O)(=O)N3CCCCCC3)ccc2OC)C1 (stereo not drawn) | 0 | . | 9.3µM* | . | 9.3µM* | 7%
CCOC(=O)C1CCCN(CC(=O)Nc2ccc(C(=O)Nc3ccccc3OC)cc2)C1 (stereo not drawn) | -20 | 0% | ? | ? | 12µM* | 11µM*
Cc1cc(C)cc(C(=O)NC(CC(N)=O)c2ccc(NCC3CC3)c([N+](=O)[O-])c2)c1 (stereo not drawn) | -19 | . | ? | . | -22% | 14%
CCOC(=O)C1=CC[C@@H](c2cccc(C)c2)N(S(=O)(=O)c2ccc(C)cc2)[C@H]1C(=O)OCC | -6 | . | ? | . | ? | ?
Cc1cccc(NC(=O)N2CC(=O)Nc3sc4c(c3C2c2ccccc2)CCCC4)c1C (stereo not drawn) | -30 | -13%[46.1 µM] | . | -9%[46.1 µM] | . | .
O=C(CN1C2=NCCCN2c2ccccc21)c1ccc([N+](=O)[O-])cc1 | -66* | -14% | ? | ? | 1.9µM* | 11µM*
COC(=O)C1=C(c2ccc(OC(F)(F)F)cc2)C[C@@H]2CC[C@H]1N2C(=O)N1CCc2cc(OC)c(OC)cc2C1 | -20 | . | . | . | . | .
COc1ccc(-n2nnnc2C(c2ccnc3ccccc23)N2CCN(C/C=C/c3ccccc3)CC2)cc1 (stereo not drawn) | -24 | . | . | . | . | .
CCN(CC)S(=O)(=O)c1ccc2c(c1)N(CC(=O)N1CCN(c3cccc(OC)c3)CC1)C(=O)CO2 | -6 | 2%[46.1 µM] | . | . | . | .
Cc1ccc(-n2c(=O)c3sc4ccccc4c3n(CC(=O)NC3CCCC3)c2=O)cc1C | -71* | 1%[46.1 µM] | . | 0%[46.1 µM] | . | .
Cc1nn(-c2ccccc2)c(Cl)c1/C=C1\C(=O)N(C)C(=S)N1C | 1 | . | 13µM* | . | ? | ?
Cc1ccc(S(=O)(=O)NCc2ccc3c(c2)OCO3)cc1 | 17 | . | . | . | . | .
C/C(=N\Nc1cc(-c2ccccc2)nc(-c2ccccc2)n1)c1ccc(O)c(C)c1 | -64* | 11% | 0% | ? | ? | 3.5µM*
c1ccc(CN2CCC(N3CCC(N4CCCCCC4)CC3)CC2)cc1 | . | ? | 8.3µM* | ? | 13µM* | ?
C=CC[C@H](CC(=O)N(CCO)Cc1ccccc1)C(=O)NCCOC(=O)[C@@H](CC=C)Cc1ccc(F)cc1 | 16 | . | . | . | . | ?
O=c1c2ccccc2nc2sc(Nc3cccc(Cl)c3)nn12 | 44 | . | ? | . | 23% | .
COC(=O)c1ccccc1NC(=O)Cn1c(=O)n(-c2cccc(OC)c2)c(=O)c2c(C)c(C(=O)N(C)C)sc21 | 95 | 1%[46.1 µM] | . | . | . | .
O=C(OCCO)c1c(C2=CCCCC2)oc2c1C(OCCO)CCC2 (stereo not drawn) | -1 | . | . | . | . | .
CN1CCN(C2Cc3ccc(F)cc3Sc3cc(F)c(Cl)cc32)CC1 (stereo not drawn) | -95* | ? | . | ? | . | ?
O=C(Nc1ccc(Br)cc1)c1cccc(OC(=S)N2CCOCC2)c1 | -77* | ? | -7% | ? | 4% | 8.9µM*
